# Assay outcomes deposited in PubChem BioAssay by National Center for Advancing Translational Sciences (NCATS).
# JMJD2A Tudor inh: JMJD2A Tudor domain (human) inhibition. O75164. AlphaScreen JMJD2A-Tudor / H3K4me3 peptide binding. Potency, µM (doses to about 114 µM), for the others: top-dose activity change, negative = inhibition, hits mostly inhibitors. hit rate 4.4% among 390,000. AID 504339; note: % is set by controls: 0 for no effect and ±100 for the full control effect; nearly all actives have a fitted effect of over 50% in size
# HP1b binding inh: HP1-beta chromodomain-methylated histone interaction inhibition; P83916; AlphaScreen HP1-beta / biotin-H3K9me3 peptide binding; Potency, µM (highest dose often 114 µM), inactives show at the highest dose activity change, negative = inhibition, actives largely listed as inhibitors; hit rate 0.56% among 390,000; note: nearly all actives have a fitted effect of over 70% in size
#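 Compound inhibition of the preformed complex between 50 nM HP1-beta and 50 nM biotinylated H3K9me3 peptide was read by AlphaScreen. Buffer was PBS pH 7.4 with 0.01% Tween-20. Incubations ran 30 min at room temperature, with 10 ug/mL donor/acceptor beads.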
# L3MBTL1 block: inhibitors of human L3MBTL1; hit rate 0.66% among 230,000; AlphaScreen L3MBTL1–H3K9me1 peptide binding; Potency, µM (titrated, usually from 57.1 µM), for inactives: top-dose activity, negative = inhibition, hits mostly inhibitors; note: % is set by controls: 0 for no effect and ±100 for the full control effect; nearly all actives have a fitted effect of over 60% in size
#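 Displacement of a biotinylated histone H3(1-15) peptide monomethylated at Lys9 (75 nM) from L3MBTL1 (50 nM) was measured by AlphaScreen after a 30 min room-temperature compound incubation; cefsulodin titration served as intraplate control.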
# BAZ2B inh: BAZ2B (human) inhibition; hit rate 4.4% among 360,000; Potency, µM (highest dose often 114 µM), for inactives: top-dose activity change, negative = inhibition, actives largely listed as inhibitors; AID 504333; AlphaScreen BAZ2B-H3K14Ac peptide displacement; Q9UIF8; note: % is set by controls: 0 for no effect and ±100 for the full control effect; nearly all actives have a fitted effect of over 60% in size
#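 Protein-peptide AlphaScreen: BAZ2B 50 nM, b-H3K14Ac 50 nM, 1x PBS pH 7.4 + 0.01% Tween-20. Preincubation 30 min RT; cpd 30 min RT (top 110 uM); beads 20 min RT, light-protected.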
# G9a inh: inhibitors of human histone lysine methyltransferase G9a; G9a H3K9 monomethylation, AlphaScreen, 2 h; AID 504332; hit rate 8.8% among 350,000; Q96KQ7; Potency, µM (titrated, usually from 102 µM), inactives show at the highest dose activity, negative = inhibition, most hits filed as inhibitors; note: % is set by controls: 0 for no effect and ±100 for the full control effect; nearly all actives have a fitted effect of over 75% in size
#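 Chemiluminescent proximity detection of H3K9 monomethylation, read after 10 min bead incubation in the dark. Reaction: 20 nM G9a, 500 nM biotin-H3K9 peptide, 20 uM SAM cofactor, 2 h, room temperature, following 15 min enzyme-compound preincubation.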
# Active calls of the source: *; ? = inconclusive; · = no result shown; [ ] = remark or other dose. Compounds with a hit are over-represented: about 11% of the library has one in this group of screens. Calls come from the whole dose curve; as a rule, active = well fitted inhibition curve with a large enough effect; inconclusive = small, poorly fitted or top-dose-only effect; inactive = no such curve, though single readings can be large or run the other way. Potency is the fitted concentration of half-maximal effect.
SMILES,JMJD2A Tudor inh,HP1b binding inh,L3MBTL1 block,BAZ2B inh,G9a inh
COc1cc([N+](=O)[O-])ccc1-c1ccc(/C=N\n2cnnc2)o1,?,0.5%,-0.9%,-38.8%,·
O=C(CCC(=O)N1CC2CCCN2c2ccccc21)NCc1ccccc1F (configuration not stated),44.7µM*,34.6%,·,-32.1%,-25.8%[59 µM]
Cc1cccc(C)c1-n1c(C)cc(/C=N\NC(=O)CC(=O)NC2CCCCC2)c1C,?,?,-13.3%,50.1µM*,-4.0%[59 µM]
CN(C)CCCN(C(=O)CCc1ccccc1)c1nc2ccc(Br)cc2s1,-33.5%,-14.6%,·,·,79.4µM*
C#CCOCCOCCOCCNc1nc(N2CCN(C(=O)CCCCCCCCCCNC(=O)[C@H](CCCCN)n3cc(CCCC(=O)O)nn3)CC2)nc(N2CCN(C(=O)CCCCCCCCCCNC(=O)[C@H](CCCN=C(N)N)n3cc(C[C@@H](C)CC)nn3)CC2)n1,56.2µM*,-22.9%,-1.5%,50.1µM*,7.8%[2.33 µM]
CCCCN(C)CCCNC(=O)c1cccc(N2CCCC2=O)c1,-1.5%,32.8%,·,4.1%,-3.7%
Cc1ccc[n+](CC(=O)Nc2ccc(C)c(C)c2)c1,9.4%,41.0%,7.9%,-3.3%,·
O=C(Nc1ccccc1N1CCCCC1)C1CCN(S(=O)(=O)c2ccccc2C(F)(F)F)CC1,11.6%,37.9%,-2.8%,4.8%,-27.1%[59 µM]
COCCNCC(=O)Nc1nc(C)cs1,?,14.7%,2.3%,31.6µM*,8.91µM*
Cc1cc(C(=O)NNc2ccccc2F)no1,-4.1%,45.4%,1.2%,-1.2%,39.8µM*
CC(C)(Oc1ccc(Cl)cc1)C(=O)Nc1nc2ccc(S(C)(=O)=O)cc2s1,-30.9%,-10.4%,·,-3.7%[57.1 µM],11.2µM*
COc1ccc(Cl)cc1NC(=O)C1CCN(S(=O)(=O)c2ccc3c(c2)CCCN3C(=O)C2CCC2)CC1,-7.7%,22.5%[57 µM],·,3.6%,1.8%[59 µM]
O=C(Nc1cc(S(=O)(=O)N2CCOCC2)ccc1N1CCCCC1)c1ccccc1,-21.1%,22.3%,4.5%,-0.9%,-14.1%[59 µM]
Cc1nc2ccccn2c1-c1csc(NCc2ccco2)n1,-33.6%[57.1 µM],2.4%,-14.0%[11.4 µM],50.1µM*,8.91µM*
COc1ccc(Cn2c(=S)[nH]c3cc(OC)c(OC)cc3c2=O)cc1,-3.5%,51.8%,-6.6%,-18.0%,-16.5%
COc1cc(C(=O)NCC(=O)N/N=C/c2ccc(-c3ccc([N+](=O)[O-])cc3)o2)cc(OC)c1OC,-13.4%,14.2%,·,-12.4%,44.7µM*
CCc1nc2ccc(C(=O)NCCc3ccco3)cc2nc1CC,-21.2%,53.4%,·,-25.3%[57.1 µM],-27.6%
Cc1ccc(C)c(NC(=O)CCC(=O)N/N=C/c2cccnc2)c1,-0.7%,49.2%,·,-5.6%,18.4%[0.501 µM]
CC(C)(CO)NC(=S)NCc1ccco1,-13.1%,8.5%,-4.0%,-6.6%,39.8µM*
COc1ccc(N2C(=O)C(Cl)=C(N(CCO)Cc3ccccc3)C2=O)cc1,-31.2%,25.1%,-5.7%,?,50.1µM*
C=CCn1c(C(C)NC(=O)c2ccc(C)cc2)n[nH]c1=S (configuration not stated),8.91µM*,24.4%,12.8%,2.7%,39.8µM*
Cc1ccc(/C=C/C(=O)Nc2ncc(C)s2)o1,-24.3%,-13.3%,?,?,12.6µM*
CCOc1ccc(C2C(C(=O)C3CC3)N3C=C(C#N)C=CC3C2(C#N)C#N)cc1 (configuration not stated),·,·,-6.3%,-35.9%,25.1µM*
Cc1[nH]n(-c2ccccc2)c(=O)c1/C=N/Nc1nncc(-c2ccccc2)n1,3.55µM*,-9.4%,25.1µM*,4.47µM*,20µM*
O=C(O)CC1S/C(=N/N=C/c2ccc(-c3ccc(Cl)c([N+](=O)[O-])c3)o2)NC1=O (configuration not stated),-27.5%,26.0%,·,-24.9%,?
SMILES,JMJD2A Tudor inh,HP1b binding inh,L3MBTL1 block,BAZ2B inh,G9a inh
O=C1C2C3C=CC(C3)C2C(=O)N1c1ncn[nH]1 (configuration not stated),50.1µM*,?,-3.8%,?,?
Cc1nc(NC(=S)NC(=O)c2ccco2)sc1C(=O)N(C)C,-12.0%,28.3%,·,-1.0%,39.8µM*
O=C1c2ccccc2C(Nc2ccc3c(c2)OCO3)N1Cc1ccc2c(c1)OCO2 (configuration not stated),44.7µM*,?,?,20µM*,39.8µM*
Cc1ccc(OCC(=O)Nc2ccc3nn(-c4ccc(C)cc4)nc3c2)cc1,-1.1%,11.2%,·,-13.0%,13.1%[59 µM]
O=C(CN(C1CCCCC1)S(=O)(=O)c1ccccc1)N1CCCC1,-8.4%,38.4%,-5.2%[11.4 µM],-4.2%,6.5%[12.7 µM]
CCCC[C@@H]1CCCO[C@@](C(=O)NCC2CC2)(C(F)(F)F)C1,-11.0%,13.3%,·,·,·
Oc1ccc(Cl)cc1N=Cc1sc2ccccc2c1Cl,?,23.5%,·,-15.6%,?
CCc1ccc(CNC(=O)CCn2c(=O)c3cccn3c3ccc(F)cc32)cc1,-13.5%,43.4%,·,-7.4%,-11.3%[59 µM]
O=C(/C=C/c1ccccc1)OCCCCN=C1NS(=O)(=O)c2ccccc21,28.2µM*,-10.2%,9.2%,2.8%,·
NC(=O)c1cc([N+](=O)[O-])ccc1N1CCN(Cc2ccccc2)CC1,-8.9%,15.8%,-2.6%,-8.2%,·
Cc1ccc(-n2c(COc3cccc(C)c3)n[nH]c2=S)cc1,-20.9%,45.0%,-14.6%,-30.2%,4.47µM*
COc1ccccc1/C=C/C=c1\sc2nc(=O)c(Cc3ccccc3)nn2c1=O,56.2µM*,-22.2%,·,44.7µM*,·
Cc1nn(-c2ccccc2)c(-n2cccc2)c1C(=O)N1CCN(c2ccccc2)CC1,-11.1%,16.7%,·,-28.6%,2.9%[59 µM]
O=C(Nc1cc(S(=O)(=O)N2CCOCC2)ccc1N1CCCC1)c1ccc2c(c1)S(=O)(=O)c1ccccc1C2=O,?,3.98µM*,-12.8%,?,·
O=C(CN1CCC(Cc2ccccc2)CC1)N1CCc2ccccc2C1,?,?,-3.7%,50.1µM*,22.4µM*
COc1ccc(Nc2nc3ccccc3nc2NS(=O)(=O)c2ccc(NC(C)=O)cc2)cc1,-12.3%,18.1%,-10.2%,-31.3%,-33.4%
O=C(CCC1CCN(C(=O)c2ccco2)CC1)NCc1ccc(F)cc1,-6.2%,22.6%,·,-8.8%,3.5%
O=C(O)CC(NC(=O)C1c2ccccc2Oc2ccccc21)c1ccc(Cl)cc1 (configuration not stated),-35.7%,19.1%,-3.0%,-7.1%,11.2µM*
